Test systems include RPMI-8226 leukemia; OVCAR-8 ovarian; OVCAR-5 ovarian; OVCAR-4 ovarian; SK-OV-3 ovarian; OVCAR-3 ovarian; HS 578T breast; NCI/ADR-RES ovarian; T-47D breast; MDA-MB-435 melanoma; SW-620 colon; MCF7 breast; HCT-116 colon; KM12 colon; IGROV1 ovarian; BT-549 breast; HCC-2998 colon.
Test in all cases: NCI-60 one-dose screen, 48 h (100 = growth as untreated, 0 = no growth, -100 = all killed)
Holding throughout (conditions): 10 µM unless noted

About 83,000 compounds went through this panel and 20% of them were active in at least one assay; those are over-represented in the sample as a whole.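 Activity criterion: percent growth below 10, measured after cells in 96-well plates were exposed to a single compound concentration for 48 hours.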 Unmarked numbers belong to inactive results. Activity calls are given as the source filed them.

As to `CCN(CC)CCOc1ccc(C2=C(c3ccccc3)CCc3cc(OC)ccc32)cc1`, the growth in the experiment on RPMI-8226 leukemia is -64.7% (active); in the experiment with OVCAR-8 ovarian, 46.6%; in the experiment with OVCAR-5 ovarian, 22.2%; in the experiment on OVCAR-4 ovarian, 52.3%; with SK-OV-3 ovarian it was 68.9%; with OVCAR-3 ovarian it was 12.7%. The growth was -6.19% (active) in the experiment on HS 578T breast; -26.1% (active) with NCI/ADR-RES ovarian; 25% in the experiment with T-47D breast; -33.9% (active) with MDA-MB-435 melanoma; -59% (active) in the experiment with SW-620 colon; -9.06% (active) in the experiment with MCF7 breast. Also, the figures for the growth with HCT-116 colon and with KM12 colon were 5.52% (active) and -18.4% (active), respectively.

For the compound `COc1ccc(C2=NNC(c3cc(Cc4ccc(O)c(C5CC(c6ccc(OC)cc6)=NN5)c4)ccc3O)C2)cc1` (configuration not stated), the growth with RPMI-8226 leukemia is 26.9%; with OVCAR-8 ovarian, 28.8%; in the experiment with OVCAR-5 ovarian, 112%; in the experiment with OVCAR-4 ovarian, 58.3%; in the experiment on IGROV1 ovarian, 35.5%; in the experiment on OVCAR-3 ovarian, 68.6%. The growth in the experiment with HS 578T breast is 43%; with NCI/ADR-RES ovarian, 33.7%; in the experiment with T-47D breast it was 50.3%; with BT-549 breast, 58.1%; in the experiment on MDA-MB-435 melanoma, 12.1%; in the experiment on SW-620 colon, 30.3%. Besides, the growth is 26.1% in the experiment with MCF7 breast, 28.3% in the experiment on HCT-116 colon, 55.5% in the experiment with HCC-2998 colon and 55.4% in the experiment on KM12 colon.

`COc1ccc2c(c1)C(=O)c1c-2c(OCCN(C)C)nc2cc(OC)ccc12`: the growth was -25.4% (active) in the experiment with RPMI-8226 leukemia; 4.01% (active) in the experiment with OVCAR-8 ovarian; 44.9% in the experiment on OVCAR-5 ovarian; 4.71% (active) with OVCAR-4 ovarian; 6.3% (active) in the experiment with IGROV1 ovarian; 32.5% with OVCAR-3 ovarian. The growth in the experiment with HS 578T breast was 35.6%; in the experiment with NCI/ADR-RES ovarian, -11.3% (active); in the experiment on T-47D breast, 47.1%; in the experiment with BT-549 breast it was 56.6%; with MDA-MB-435 melanoma, 18.5%; with SW-620 colon, -45.8% (active). Further, the growth in the experiment with MCF7 breast is -50% (active); in the experiment on HCT-116 colon it was -76% (active); with HCC-2998 colon, -88.8% (active); in the experiment on KM12 colon, -37.4% (active).

Take `COc1ccc(CCN2CCCN3C2=Nc2ccccc2S3(=O)=O)cc1`: the growth with RPMI-8226 leukemia is 29.9%; with OVCAR-8 ovarian it was 36.2%; in the experiment with OVCAR-5 ovarian it was 43.4%; in the experiment with OVCAR-4 ovarian, 54.1%; with IGROV1 ovarian, 50.8%; in the experiment on OVCAR-3 ovarian it was 6.69% (active). In addition, the growth is 39.5% with HS 578T breast; 15.8% in the experiment with NCI/ADR-RES ovarian; 44.7% in the experiment on T-47D breast; 50.2% in the experiment on BT-549 breast; -5.64% (active) with MDA-MB-435 melanoma; 28% with SW-620 colon. The growth in the experiment with MCF7 breast is 19.3%; in the experiment on HCT-116 colon it was 17.4%; with HCC-2998 colon it was 21.7%; in the experiment on KM12 colon, 25.8%.

As for `COc1ccc(Cn2cc3c(c2-c2ccccc2)CCc2cncnc2-3)cc1`, the growth was 19.6% in the experiment with RPMI-8226 leukemia; 70.5% with OVCAR-8 ovarian; 76.7% in the experiment on OVCAR-5 ovarian; 93.1% in the experiment with OVCAR-4 ovarian; 76.8% in the experiment on SK-OV-3 ovarian; 29.6% with OVCAR-3 ovarian. The growth in the experiment with HS 578T breast is 63.2%; with NCI/ADR-RES ovarian, 12.3%; in the experiment with T-47D breast, 46.7%; in the experiment with MDA-MB-435 melanoma it was 0.92% (active); in the experiment on SW-620 colon, 27.5%; with MCF7 breast, 39.4%. Moreover, the growth in the experiment on HCT-116 colon was 27.2%; in the experiment with HCC-2998 colon, 53.1%; in the experiment with KM12 colon, 26.6%.

Turning to `O=C1Nc2ccccc2C12Nc1cc(Cl)ccc1S2` (configuration not stated), the growth with RPMI-8226 leukemia was 42%; in the experiment with OVCAR-8 ovarian, 104%; in the experiment with OVCAR-5 ovarian it was 104%; in the experiment on OVCAR-4 ovarian, 70.4%; with SK-OV-3 ovarian it was 70.9%; with OVCAR-3 ovarian, 76.3%. Moreover, the growth with HS 578T breast is 135%; with NCI/ADR-RES ovarian it was 97.2%; in the experiment with T-47D breast, 42.4%; in the experiment with BT-549 breast, 76.2%; in the experiment with MDA-MB-435 melanoma, 95.4%; in the experiment with SW-620 colon it was 120%. For the same compound, the growth with MCF7 breast was 59.7%; in the experiment on HCT-116 colon, 84.5%; in the experiment with HCC-2998 colon it was 110%; with KM12 colon, 80.4%.

For the compound `Cc1ccc([N+](=O)[O-])cc1NC(=O)Nc1cccc(F)c1`, the growth in the experiment on RPMI-8226 leukemia was 19.4%; in the experiment with OVCAR-8 ovarian, 71.6%; in the experiment on OVCAR-5 ovarian, 89.6%; in the experiment on OVCAR-4 ovarian, 50.3%; with SK-OV-3 ovarian, 98.7%; with OVCAR-3 ovarian it was 51.8%. Besides, the growth was 64.3% with NCI/ADR-RES ovarian; 29.8% in the experiment on T-47D breast; 92.7% in the experiment on BT-549 breast; 76.7% with MDA-MB-435 melanoma; 99.7% in the experiment with SW-620 colon; 69.8% with MCF7 breast. Moreover, the growth in the experiment with HCT-116 colon was 44%; in the experiment on KM12 colon, 80.9%.

As to `C/C(=C\CCc1ccsc1)CC/C=C(\C)CCCN1CCN(CCO)CC1`, the growth is -18.9% (active) in the experiment with RPMI-8226 leukemia; 59.3% in the experiment with OVCAR-8 ovarian; 71.8% in the experiment with OVCAR-5 ovarian; 41.9% in the experiment with OVCAR-4 ovarian; 52.8% with IGROV1 ovarian; 64.6% in the experiment with OVCAR-3 ovarian. For the same compound, the growth in the experiment with HS 578T breast was 49.5%; in the experiment with NCI/ADR-RES ovarian, 56.3%; in the experiment with T-47D breast it was 36.2%; in the experiment on BT-549 breast, 30.1%; with MDA-MB-435 melanoma, 41%; in the experiment with SW-620 colon, -11.4% (active). In addition, the growth in the experiment with MCF7 breast is 26.3%; in the experiment with HCT-116 colon, 26%; with HCC-2998 colon, 19.8%; in the experiment with KM12 colon it was 27.1%.

As for `CCOC(=O)c1c2c(c(C)n1Cc1ccccc1)-c1nc(N)ncc1CC2`, the growth in the experiment with RPMI-8226 leukemia is 80%; with OVCAR-8 ovarian, 104%; in the experiment on OVCAR-5 ovarian, 78.6%; with OVCAR-4 ovarian, 105%; in the experiment with SK-OV-3 ovarian it was 118%; in the experiment on OVCAR-3 ovarian it was 125%. Moreover, the growth was 93.6% in the experiment on HS 578T breast; 101% in the experiment on NCI/ADR-RES ovarian; 86.4% in the experiment on T-47D breast; 162% in the experiment with BT-549 breast; 136% in the experiment with MDA-MB-435 melanoma; 104% in the experiment with SW-620 colon. Also, the growth in the experiment with HCT-116 colon was 90.7%; in the experiment with HCC-2998 colon, 97.4%; in the experiment on KM12 colon, 100%.

For `CN(C)c1ccc(/C=C\c2ccnc3ccccc23)cc1`, the growth was -18.1% (active) in the experiment with RPMI-8226 leukemia; 63.6% with OVCAR-8 ovarian; 65% in the experiment on OVCAR-5 ovarian; 68.2% in the experiment on OVCAR-4 ovarian; 55.2% with SK-OV-3 ovarian; 84.9% with HS 578T breast. The growth is -35.5% (active) in the experiment on NCI/ADR-RES ovarian; 65.4% in the experiment with T-47D breast; -0.99% (active) in the experiment with BT-549 breast; 33.6% in the experiment on MDA-MB-435 melanoma; 87.7% in the experiment with SW-620 colon; 39.1% in the experiment with MCF7 breast. Further, the growth with HCT-116 colon is 62.6%; with KM12 colon, 55.8%.

The values are drawn from PubChem BioAssay (NCI).
